Screening results (PubChem BioAssay)
Autofluor counter: flagged as autofluorescent in microsphere protease counterscreen. hit rate 3.1% among 360,000. compound autofluorescence counterscreen, microsphere flow cytometry; hits give high values. fluorescence intensity (concentration not given with the values); in the data active means fluorescence intensity above about 16000
BoNT-F LC inh: inhibitors of Botulinum neurotoxin F light chain protease; hit rate 0.22% among 360,000; Multiplex microsphere protease cleavage assay, flow cytometry; inhibition, % at 10 µM; in the data active means inhibition above about 35%, passing the limit was not always enough; further: plate controls were buffer without enzyme for full effect and enzyme alone for no effect
PriA SSB inh: K. pneumoniae PriA-SSBct interaction inhibition; AlphaScreen SSBct-PriA binding, biotinylated peptide; inhibition, % at 33 µM; hit rate 0.6% among 430,000; in the data active means inhibition mostly above about 37%, no sharp cut-off; inactive means mostly below about 20%;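 further: plate controls were negative control peptide for no effect and reference peptide for full effect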
MazF activator: increases E. coli MazEF RNase cleavage of RNA; activation, % at 20 µM; P0AE70; hit rate 0.32% among 350,000; FAM/BHQ RNA-DNA oligo cleavage fluorescence, 5 h; AID 504720; in the data active means activation above about 50%
Target sequence (P0AE70 whole entry, looked up): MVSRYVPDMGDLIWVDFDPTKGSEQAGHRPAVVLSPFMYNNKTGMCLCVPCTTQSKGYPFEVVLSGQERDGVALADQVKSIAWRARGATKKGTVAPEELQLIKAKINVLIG
Anthrax LF prot: anthrax lethal factor protease inhibition; P15917; multiplex microsphere protease cleavage assay, LF; inhibition, % at 10 µM; hit rate 0.12% among 360,000; further: plate controls were buffer without enzyme for full effect and enzyme alone for no effect
BoNT A protease: blocks Botulinum neurotoxin A light chain protease. multiplex microsphere protease substrate cleavage, flow cytometry. inhibition, % at 10 µM. hit rate 0.17% among 360,000. AID 588499; further: plate controls were buffer without enzyme for full effect and enzyme alone for no effect
An asterisk follows results filed as active. A selection: hits, their analogues and other compounds. The true share with any hit is near 3.3%. Unless noted, no stated cut-off is given here; in the data, active means inhibition above about 30%; inconclusive means no clear call, values can overlap the other calls; inactive means below that.

How did CC(C)Cc1nnc(NC(=O)c2cc(-c3ccccc3)nc3ccccc23)s1 do in these assays?
Autofluor counter: 16445*; BoNT-F LC inh: -2.2; PriA SSB inh: -11.1; MazF activator: -3.0; Anthrax LF prot: -1.0; BoNT A protease: -0.9

How did O=C(Cn1cnnn1)OCC(=O)c1ccc(Cl)s1 do in these assays?
Autofluor counter: 22766*; BoNT-F LC inh: 0.9; PriA SSB inh: -27.4; MazF activator: 0.7; Anthrax LF prot: 0.7; BoNT A protease: 1.5

How did O=C(NCc1ccccc1Cl)c1ccc(Cn2cc(C(F)(F)F)ccc2=O)cc1 do in these assays?
Autofluor counter: 17060*; BoNT-F LC inh: -5.7; PriA SSB inh: -2.6; MazF activator: 4.5; Anthrax LF prot: -0.6; BoNT A protease: -2.9

Results for O=C(NCc1ccccc1)c1ccc(-c2ccc(F)cc2)o1 ?
Autofluor counter: 21149*; BoNT-F LC inh: -2.5; PriA SSB inh: -12.7; MazF activator: 0.0; Anthrax LF prot: -1.1; BoNT A protease: inconclusive

How did CN(Cc1ccccc1)Cc1nc2c(c(=O)n(C)c(=O)n2C)n1Cc1ccc(F)cc1 do in these assays?
Autofluor counter: 23112*; BoNT-F LC inh: -0.5; PriA SSB inh: 0.1; MazF activator: -4.2; Anthrax LF prot: -1.5; BoNT A protease: -0.1

Results for CCOc1ccc(C(=O)CCC(=O)O)cc1 ?
Autofluor counter: 10329; BoNT-F LC inh: -2.5; PriA SSB inh: -13.8; MazF activator: -10.3; Anthrax LF prot: -1.4; BoNT A protease: 0.3

Results for O=C(/C=C/c1cccc(Cl)c1)Nc1ccncc1 ?
Autofluor counter: 21112*; BoNT-F LC inh: -1.6; PriA SSB inh: -1.2; MazF activator: -1.9; Anthrax LF prot: -2.9; BoNT A protease: -1.5

What do the screens show for `COc1ccc(-c2nc3ccccc3n2Cc2cccc3ccccc23)cc1OC`?
PriA SSB inh: 0.0

Results for O=C(CSc1ncccn1)N1CCc2ccccc2C1 ?
Autofluor counter: 2161; BoNT-F LC inh: 2.7; PriA SSB inh: 3.3; MazF activator: 5.5; Anthrax LF prot: 1.5; BoNT A protease: 0.3

Results for O=S(=O)(NCC1CCN(c2ccccn2)CC1)c1ccc(Cl)s1 ?
PriA SSB inh: -2.0

How did Cc1ccc(CCNC(=O)CCNS(=O)(=O)c2ccc3c(c2)oc(=O)n3C)cc1 do in these assays?
Autofluor counter: 9981; BoNT-F LC inh: -2.9; PriA SSB inh: -6.5; MazF activator: 1.3; Anthrax LF prot: -4.0; BoNT A protease: 0.1

How did COC(=O)c1ccccc1NC(=O)Cn1c(-c2nonc2N)nc2ccccc21 do in these assays?
Autofluor counter: 20173*; BoNT-F LC inh: 7.1; PriA SSB inh: -11.2; MazF activator: -0.2; Anthrax LF prot: -6.5; BoNT A protease: 7.4

What do the screens show for `Cn1c(=NC(=O)c2ccc(C#N)cc2)sc2cc3c(cc21)OCCO3`?
PriA SSB inh: -18.0

How did COC(=O)NCc1nc2ccccc2n1Cc1ccc(C(C)C)cc1 do in these assays?
PriA SSB inh: 3.0

Results for N#C/C(=C(/O)c1ccc(-c2ccc([N+](=O)[O-])cc2Cl)o1)c1nc(-c2ccccc2)cs1 ?
PriA SSB inh: 0.0

Results for COc1ccccc1NC(=O)c1ccccc1NC(=O)c1cc(Cl)ccc1NC(=O)c1ccco1 ?
Autofluor counter: 21221*; BoNT-F LC inh: 2.7; PriA SSB inh: -11.5; MazF activator: -6.5; Anthrax LF prot: -0.1; BoNT A protease: inconclusive

What do the screens show for `CCCn1nc(NC(=O)CC(C)C)c2cc3ccccc3nc21`?
Autofluor counter: 22379*; BoNT-F LC inh: 3.1; PriA SSB inh: -2.1; MazF activator: 8.0; Anthrax LF prot: -0.1; BoNT A protease: 1.4

What do the screens show for `Cc1cc(C)cc(OCCNS(=O)(=O)c2ccc(F)cc2)c1`?
PriA SSB inh: -18.0

Results for CCCCOC(=O)c1ccc(-c2ccc(/C=N/NC(=S)NCC)o2)cc1 ?
Autofluor counter: 16266*; BoNT-F LC inh: 3.3; MazF activator: -4.4; Anthrax LF prot: 3.5; BoNT A protease: inconclusive

What do the screens show for `CCn1nc(NS(=O)(=O)c2ccccc2)c2cc3cccc(C)c3nc21`?
Autofluor counter: 19546*; BoNT-F LC inh: 0.8; PriA SSB inh: -11.2; MazF activator: -0.2; Anthrax LF prot: -8.4; BoNT A protease: inconclusive

Results for CCOC(=O)c1c(C)c(C(=O)NCc2cccnc2)c(C)n1CC ?
Autofluor counter: 20195*; BoNT-F LC inh: 1.3; PriA SSB inh: -8.5; MazF activator: 5.8; Anthrax LF prot: 2.0; BoNT A protease: inconclusive

How did COCCN1CCC(CNC(=O)Cc2ccc(F)cc2)CC1 do in these assays?
PriA SSB inh: -10.0

Results for Cc1cc(=O)[nH]c(-n2nc(C)cc2C)n1 ?
Autofluor counter: 2908; BoNT-F LC inh: -6.0; PriA SSB inh: -10.6; MazF activator: -5.9; Anthrax LF prot: -1.8; BoNT A protease: -0.6
